Screening results from PubChem.
The list is not random: actives were taken first. Their share in the collection is about 2.2%.
FMDV inh – High Throughput Screening for Foot and Mouth Disease Virus Antivirals; Potency, µM (series often up to 57.9 µM), inactives show at the top dose activity change, negative = inhibition, hits mostly inhibitors; FMDV antiviral cell-based qHTS; 410,000 compounds, 1.2% hits; calls by dose curve; tested in HEK293T cells; further: read-out not given here; nearly all actives have a fitted effect of over 45% in size
Vaccinia Venus – qHTS for Stage-Specific Inhibitors of Vaccinia Orthopoxvirus: Venus Reporter Primary qHTS. Potency, µM (highest dose often 36.5 µM), for inactives: at the top dose activity change, negative = inhibition, usual class: inhibitors. AID 720580, 2013. 330,000 compounds, 0.46% hits. Vaccinia virus Venus reporter expression, fluorescence; calls by dose curve; tested in A549 cells; further: nearly all actives have a fitted effect of over 30% in size
Giardia FBPA inh – qHTS Assay for Inhibitors of Fructose-1,6-bisphosphate Aldolase from Giardia Lamblia; A8B2U2; purified Giardia FBPA; Potency, µM (series often up to 59.6 µM), without a hit: top-dose activity, negative = inhibition, most hits filed as inhibitors; 290,000 compounds, 0.71% hits; active means well fitted inhibition curve with a large enough effect; inconclusive means small, poorly fitted or top-dose-only effect, or effect the other way; further: nearly all actives have a fitted effect of over 55% in size
Target sequence (A8B2U2 whole entry, looked up): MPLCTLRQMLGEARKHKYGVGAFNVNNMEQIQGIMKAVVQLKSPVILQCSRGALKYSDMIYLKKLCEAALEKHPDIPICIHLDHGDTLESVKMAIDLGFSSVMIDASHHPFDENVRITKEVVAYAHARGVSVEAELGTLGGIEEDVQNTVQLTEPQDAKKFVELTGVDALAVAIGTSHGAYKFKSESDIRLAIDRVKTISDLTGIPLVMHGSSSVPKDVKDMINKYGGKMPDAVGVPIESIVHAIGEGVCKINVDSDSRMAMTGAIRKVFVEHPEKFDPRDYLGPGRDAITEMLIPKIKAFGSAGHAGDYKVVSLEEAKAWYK
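Giardia FBPA (40 nM reagent) was preincubated 10 min at RT with compound (up to 57.5 uM final), then substrate plus GAPDH/TPI/NAD/arsenate coupling system with diaphorase/resazurin was added; resorufin fluorescence (525/598 nm) was read after 20 min.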
Vaccinia mCherry – qHTS for Stage-Specific Inhibitors of Vaccinia Orthopoxvirus: mCherry Reporter Primary qHTS. Vaccinia virus mCherry reporter infection, fluorescence. Potency, µM (highest dose often 36.5 µM), for the others: at the top dose activity change, negative = inhibition, hits mostly inhibitors. 310,000 compounds, 0.63% hits. AID 720579, 2013; calls by dose curve; tested in A549 cells; further: nearly all actives have a fitted effect of over 35% in size
Starred values were filed as active, the others as inactive; i = inactive; ? = inconclusive; . = no result given. On the % scale 0 is the no-effect control and ±100 the full control effect; potency means the concentration at half of the fitted maximal effect.

SMILES	FMDV inh	Vaccinia Venus	Giardia FBPA inh	Vaccinia mCherry
CCCOc1ccc(C2C(C(=O)/C=C/c3ccco3)=C(O)C(=O)N2CCN2CCOCC2)cc1OC (configuration not stated)	6%	3%	7.9µM*	-1%
COc1ccccc1C1CN(CC(=O)N2CCC(C(O)c3ccccn3)CC2)Cc2ccccc2O1 (configuration not stated)	2%	-15%	.	-23%
CC1=CC23C(=O)C(C=C(CO)[C@@H](O)[C@]2(O)[C@H]1O)[C@H]1[C@@H](C[C@H]3C)C1(C)C (some centres not stated)	.	.	3%	.
CC(C)N(C(=O)[C@H]1C[C@H](CC(=O)NCC23CC4CC(CC(C4)C2)C3)C(=O)N2CCc3c([nH]c4ccc(Cl)cc34)[C@]12C)C(C)C	?	13µM*	.	?
COC(=O)[C@]12CCCCC=C1N(Cc1ccc(Cl)cc1Cl)C(=O)[C@H](CC(=O)NCc1ccccc1)C2	-9%	-1%	.	i
Cn1c(/C=C/c2cccc([N+](=O)[O-])c2)c([N+](=O)[O-])c(=O)n(C)c1=O	13µM*	?	12%	?
O=[N+]([O-])c1ccc(Nc2nc(NCCN3CCOCC3)nc(Nc3ccc(Cl)cc3)n2)cc1	.	-29%	.	-25%
NC(=O)C1(N2CCCCC2)CCN(C(=S)Nc2ccccc2)CC1	-11%	-9%	2%	-20%
COc1ccc(NC(=O)CCS(=O)(=O)c2ccc3nc(C)sc3c2)cc1Cl	-23%	-18%	.	-21%
CCCC(=O)N1CCN(c2ccc(NC(=O)c3cccs3)cc2Cl)CC1	7%	-15%	-10%	-3%
CN(C)S(=O)(=O)c1cccc(NC(=S)N/N=C/c2ccc(O)c(O)c2O)c1	0%	8%	16µM*	?
CCCCN(CCCC)c1ccc(C=Nc2ccc(/C=C/c3ccnc4ccccc34)cc2)cc1C	.	-14%	.	-17%
CCCC(=O)Nc1nn(C)c2nc3c(C)cccc3cc12	7%	-5%	-4%	-9%
CCOc1ccc(CN2CCc3nc(N4CCN(c5ccccn5)CC4)ncc3C2)cc1OC	13µM*	?	.	?
CCCCS(=O)(=O)/C=C\C1C2C=CC(C2)C1S(=O)(=O)CCCC (configuration not stated)	2%	-8%	7%	.
Clc1ccc2c(ccc[n+]2CCC2CCCCC2)c1	.	-18%	.	22%
CCN1CCN(Cc2ccc(NC(=O)c3ccc(C)c(NC(=O)c4cccc(-c5cn[nH]c(=O)c5)c4)c3)cc2C(F)(F)F)CC1	12%	7.1µM*	17%	?
O=C1NC(=O)N(Cc2ccc(F)cc2)C(=O)/C1=C\C=C\c1ccco1	28µM*	38%	0%	-11%
O=C(Nc1ccccc1)Nc1ncc([N+](=O)[O-])s1	10µM*	?	-3%	10µM*
C#CC[N+](C)(C)CCCCCCCCCC	0%	14µM*	8%	16µM*
Cc1nn(S(=O)(=O)c2cccs2)c(C)c1Sc1ccc([N+](=O)[O-])cc1	14µM*	?	-3%	?
CN1C(=O)C(C)(C)c2cc(S(=O)(=O)NCc3ccc(C(=O)Nc4ccc(Cl)cc4)cc3)ccc21	32µM*	-24%	.	-1%
Cc1cc(-c2ccnc(-n3ncc(C(=O)NCc4cccnc4)c3C3CC3)n2)c(C)s1	-12%	6%	.	-12%
O=C(O)c1cccc(N/N=C/c2cccnc2)c1	13µM*	-7%	-12%	i
O=C(O)c1ccc(N=Nc2c(O)[nH]c3ccc(Br)cc23)cc1	21%	-22%	-17%	-21%
COc1cccc(/C=C2\Oc3ccc(O)cc3C2=O)c1O	11µM*	63%	-5%	-5%
CC(=O)c1ccc(OCC(O)COc2ccc(C(C)=O)cc2)cc1	.	6%	-14%	-17%
CNC(=O)c1ccc2nc(-c3cccc(C)c3)c(-c3cccc(C)c3)nc2c1	.	-5%	.	i
O=C(Oc1ccc(NC2=C(Cl)C(=O)c3ccccc3C2=O)cc1)c1ccc([N+](=O)[O-])cc1	?	.	-27%	.
COc1cccc(C2=CC(c3ccccc3O)NC(C)(C)N2)c1 (configuration not stated)	.	-12%	.	11%
